target: Vascular endothelial growth factor receptor 1 (Homo sapiens) (UniProt P17948); settings: at 0.1 µM
Sequence (P17948 whole entry): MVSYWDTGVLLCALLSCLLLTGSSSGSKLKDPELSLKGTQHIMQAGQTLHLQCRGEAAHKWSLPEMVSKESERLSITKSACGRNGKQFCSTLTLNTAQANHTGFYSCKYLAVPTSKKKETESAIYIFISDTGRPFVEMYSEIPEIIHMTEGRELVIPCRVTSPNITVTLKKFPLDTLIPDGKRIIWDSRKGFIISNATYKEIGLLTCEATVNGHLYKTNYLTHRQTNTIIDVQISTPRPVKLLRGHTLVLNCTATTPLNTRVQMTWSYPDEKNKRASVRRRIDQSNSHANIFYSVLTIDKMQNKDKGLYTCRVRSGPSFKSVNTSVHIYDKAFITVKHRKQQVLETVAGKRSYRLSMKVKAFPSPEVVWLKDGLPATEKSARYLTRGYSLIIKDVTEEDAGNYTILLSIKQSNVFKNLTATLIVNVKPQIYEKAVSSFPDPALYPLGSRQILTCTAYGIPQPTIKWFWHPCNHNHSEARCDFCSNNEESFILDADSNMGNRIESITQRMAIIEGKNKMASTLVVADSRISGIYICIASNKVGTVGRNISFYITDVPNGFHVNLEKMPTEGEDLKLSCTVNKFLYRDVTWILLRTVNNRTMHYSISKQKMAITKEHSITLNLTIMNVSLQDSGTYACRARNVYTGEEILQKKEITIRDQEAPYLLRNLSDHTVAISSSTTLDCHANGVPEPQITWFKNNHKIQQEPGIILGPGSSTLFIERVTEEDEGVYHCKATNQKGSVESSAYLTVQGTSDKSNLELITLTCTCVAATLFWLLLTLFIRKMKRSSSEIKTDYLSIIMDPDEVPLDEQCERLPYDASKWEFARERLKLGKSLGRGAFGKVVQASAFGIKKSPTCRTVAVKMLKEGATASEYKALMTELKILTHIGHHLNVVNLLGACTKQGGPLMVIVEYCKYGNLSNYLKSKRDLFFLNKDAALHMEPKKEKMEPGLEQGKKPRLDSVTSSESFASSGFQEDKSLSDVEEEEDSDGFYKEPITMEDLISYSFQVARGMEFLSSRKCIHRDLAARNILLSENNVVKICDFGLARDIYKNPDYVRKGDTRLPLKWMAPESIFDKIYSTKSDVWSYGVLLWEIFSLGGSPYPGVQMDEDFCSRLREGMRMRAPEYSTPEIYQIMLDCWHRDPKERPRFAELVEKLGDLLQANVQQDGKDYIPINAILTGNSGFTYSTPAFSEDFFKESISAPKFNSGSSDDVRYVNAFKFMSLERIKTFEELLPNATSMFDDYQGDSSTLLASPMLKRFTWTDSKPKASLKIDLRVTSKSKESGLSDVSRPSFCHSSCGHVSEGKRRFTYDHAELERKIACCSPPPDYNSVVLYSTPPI

| SMILES | inhibition [%] |
| --- | --- |
| Fc1cccc(COc2ccc(Nc3ncnc4sc(-c5cccs5)cc34)cc2Cl)c1 | -0.58 |
| CC1=C(C(=O)Nc2ccc3[nH]ncc3c2)C(c2ccc(F)cc2)NC(=O)N1 (stereo not drawn) | -0.38 |
| CCn1c(-c2nonc2N)nc2c(N3CCCC3)nccc21 | -0.79 |
| NS(=O)(=O)c1ccc(N/N=C2\C(=O)Nc3ccc(C(=O)NCCc4c[nH]cn4)cc32)cc1 | 2.21 |
| CC(C)=Cc1cccc2c1/C(=N/Nc1ccc(S(N)(=O)=O)cc1)C(=O)N2 | 1.39 |
| COc1cc2ncn(-c3cc(O[C@H](C)c4ccccc4Cl)c(C(N)=O)s3)c2cc1OC | 4.8 |
| COc1cc2ncn(-c3cc(O[C@@H](C)c4ccccc4Cl)c(C(N)=O)s3)c2cc1OC | 4.55 |
| Fc1cccc(COc2ccc(Nc3ncnc4cc(-c5ccc[nH]5)sc34)cc2Cl)c1 | -0.98 |
| CN1CCC(C(=O)Nc2n[nH]c3nnc(-c4ccccc4)cc23)CC1 | 0.44 |
| Cn1cc(C=C2C(=O)Nc3cccnc32)c2ccccc21 | 1.42 |
| COc1ccc(-c2nn3ncccc3c2-c2ccnc(Nc3ccc(Cl)c(C(F)(F)F)c3)n2)cc1 | -1.35 |
| NC(=O)c1cccc(Nc2nccc(Nc3cccc4[nH]ncc34)n2)c1 | 2.24 |
| COc1ccc(-c2ccncc2)cc1C(N)=O | 2.23 |
| CS(=O)(=O)CCN(CC#N)Cc1ccc(-c2ccc3ncnc(Nc4ccc(OCc5cccc(F)c5)c(Cl)c4)c3c2)o1 | 3.08 |
| CNC(=O)c1cncc(/C=C/c2c(Cl)cccc2Cl)c1 | 0.03 |
| CCn1c(-c2nonc2N)nc2c(C#CC(C)(C)O)nc(CN3CCCC3)cc21 | -1.48 |
| COc1ccccc1Nc1ncc(-c2ccccc2)o1 | 4.3 |

| SMILES | inhibition [%] |
| --- | --- |
| Cc1nn(C)c2cc(N(C)c3ccnc(Nc4cccc(S(N)(=O)=O)c4)n3)ccc12 | 2.5 |
| CCn1c(-c2nonc2N)nc2cncc(C(=O)N3CC[C@H](N)C3)c21 | -0.71 |
| O=C(Nc1n[nH]c2nc(-c3ccco3)c(Br)cc12)C1CC1 | 2.26 |
| COc1ccc(-c2coc3ncnc(N)c23)cc1 | -1.7 |
| O=C1NC(=O)C(c2cccc(Cl)c2)=C1Nc1ccc(O)c(Cl)c1 | 0.72 |
| CS(=O)(=O)CCNCc1ccc(-c2ccc3ncnc(Nc4ccc(OCc5cccc(F)c5)c(C(F)(F)F)c4)c3c2)o1 | -0.83 |
| O=C1NC(=O)C(c2ccccc2Cl)=C1Nc1cccc(O)c1 | 0.36 |
| COc1cc2ncn(-c3cc(OCc4ccccc4Cl)c(C(N)=O)s3)c2cc1OC | 0.69 |
| Nc1ncnc2occ(-c3ccc(NC(=O)Nc4cccc(C(F)(F)F)c4)cc3)c12 | 56 |
| COc1cc(C=NNc2ncnc3c2cnn3-c2ccccc2)ccc1O | 3.24 |
| CC1=C(C(=O)Nc2ccc3[nH]ncc3c2)C(c2ccc(Cl)c(Cl)c2)CC(=O)N1 (stereo not drawn) | 0.2 |
| NC(=O)c1ccc(-c2nc(-c3ccccn3)c(-c3ccc4c(c3)OCO4)[nH]2)cc1 | -0.48 |
| COc1cccc(-n2ncc3c(N/N=C/c4cccc(F)c4)ncnc32)c1 | -0.74 |
| Cc1nnc(-c2ccc(C)c(-c3ccc(C(=O)Nc4cccc(C#N)c4)cc3)c2)o1 | -0.39 |
| N#Cc1c(NC(=O)c2cccc3ccccc23)sc2c1CCCC2 | -0.49 |
| Cc1ccc(NC(=O)c2ccnc(N3CCCC3)c2)cc1-c1ccc(C(=O)NCC2CC2)cc1 | -0.77 |
| COc1cc2ncn(-c3cc(OCc4ccccc4C(F)(F)F)c(C(N)=O)s3)c2cc1OC | 1.92 |

target: Vascular endothelial growth factor receptor 1 (Homo sapiens) (UniProt P17948); settings: at 1 µM

| SMILES | inhibition [%] |
| --- | --- |
| Fc1cccc(COc2ccc(Nc3ncnc4sc(-c5cccs5)cc34)cc2Cl)c1 | 3.56 |
| CC1=C(C(=O)Nc2ccc3[nH]ncc3c2)C(c2ccc(F)cc2)NC(=O)N1 (stereo not drawn) | 2.35 |
| CCn1c(-c2nonc2N)nc2c(N3CCCC3)nccc21 | -0.61 |
| NS(=O)(=O)c1ccc(N/N=C2\C(=O)Nc3ccc(C(=O)NCCc4c[nH]cn4)cc32)cc1 | 10.7 |
| CC(C)=Cc1cccc2c1/C(=N/Nc1ccc(S(N)(=O)=O)cc1)C(=O)N2 | 13.9 |
| COc1cc2ncn(-c3cc(O[C@H](C)c4ccccc4Cl)c(C(N)=O)s3)c2cc1OC | 26.2 |
| COc1cc2ncn(-c3cc(O[C@@H](C)c4ccccc4Cl)c(C(N)=O)s3)c2cc1OC | 13.3 |
| Fc1cccc(COc2ccc(Nc3ncnc4cc(-c5ccc[nH]5)sc34)cc2Cl)c1 | 1.18 |
| CN1CCC(C(=O)Nc2n[nH]c3nnc(-c4ccccc4)cc23)CC1 | 2.94 |
| Cn1cc(C=C2C(=O)Nc3cccnc32)c2ccccc21 | 13.1 |
| COc1ccc(-c2nn3ncccc3c2-c2ccnc(Nc3ccc(Cl)c(C(F)(F)F)c3)n2)cc1 | 1.63 |
| NC(=O)c1cccc(Nc2nccc(Nc3cccc4[nH]ncc34)n2)c1 | 29.2 |
| COc1ccc(-c2ccncc2)cc1C(N)=O | 2.25 |
| CS(=O)(=O)CCN(CC#N)Cc1ccc(-c2ccc3ncnc(Nc4ccc(OCc5cccc(F)c5)c(Cl)c4)c3c2)o1 | 6.33 |
| CNC(=O)c1cncc(/C=C/c2c(Cl)cccc2Cl)c1 | 4.61 |
| CCn1c(-c2nonc2N)nc2c(C#CC(C)(C)O)nc(CN3CCCC3)cc21 | 3.78 |
| COc1ccccc1Nc1ncc(-c2ccccc2)o1 | 16.4 |

| SMILES | inhibition [%] |
| --- | --- |
| Cc1nn(C)c2cc(N(C)c3ccnc(Nc4cccc(S(N)(=O)=O)c4)n3)ccc12 | 30 |
| CCn1c(-c2nonc2N)nc2cncc(C(=O)N3CC[C@H](N)C3)c21 | 4.67 |
| O=C(Nc1n[nH]c2nc(-c3ccco3)c(Br)cc12)C1CC1 | 4.22 |
| COc1ccc(-c2coc3ncnc(N)c23)cc1 | 2.37 |
| O=C1NC(=O)C(c2cccc(Cl)c2)=C1Nc1ccc(O)c(Cl)c1 | 1.36 |
| CS(=O)(=O)CCNCc1ccc(-c2ccc3ncnc(Nc4ccc(OCc5cccc(F)c5)c(C(F)(F)F)c4)c3c2)o1 | -0.68 |
| O=C1NC(=O)C(c2ccccc2Cl)=C1Nc1cccc(O)c1 | 0.77 |
| COc1cc2ncn(-c3cc(OCc4ccccc4Cl)c(C(N)=O)s3)c2cc1OC | 9.81 |
| Nc1ncnc2occ(-c3ccc(NC(=O)Nc4cccc(C(F)(F)F)c4)cc3)c12 | 91 |
| COc1cc(C=NNc2ncnc3c2cnn3-c2ccccc2)ccc1O | 15.1 |
| CC1=C(C(=O)Nc2ccc3[nH]ncc3c2)C(c2ccc(Cl)c(Cl)c2)CC(=O)N1 (stereo not drawn) | 2.26 |
| NC(=O)c1ccc(-c2nc(-c3ccccn3)c(-c3ccc4c(c3)OCO4)[nH]2)cc1 | -1 |
| COc1cccc(-n2ncc3c(N/N=C/c4cccc(F)c4)ncnc32)c1 | 3.31 |
| Cc1nnc(-c2ccc(C)c(-c3ccc(C(=O)Nc4cccc(C#N)c4)cc3)c2)o1 | 1.58 |
| N#Cc1c(NC(=O)c2cccc3ccccc23)sc2c1CCCC2 | 0.41 |
| Cc1ccc(NC(=O)c2ccnc(N3CCCC3)c2)cc1-c1ccc(C(=O)NCC2CC2)cc1 | 0.49 |
| COc1cc2ncn(-c3cc(OCc4ccccc4C(F)(F)F)c(C(N)=O)s3)c2cc1OC | 9.39 |
